Screening results deposited in PubChem by several laboratories.
The list is not random: actives were taken first. Their share in the collection is about 1.3%.
NR5A2 inv ag: inverse agonists of human LRH-1 (NR5A2); O00482; HEK293T StAR-luciferase reporter, LRH-1 transfected, 24 h; inhibition, % at 3.6 µM; 360,000 tested, 0.13% active; AID 602396;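 active = inhibition above the mean inhibition of all tested compounds plus 3 SD, cut at about 73% in these data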;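 note: 0% = DMSO wells and 100% = reporter-only cells lacking LRH-1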
NR2F2 inh: NR2F2 (human) inhibition, primary screen; HEK293T NGFI-A luciferase reporter, luminescence; inhibition, % at 8.6 µM; P24468; AID 686940; 370,000 tested, 0.7% active;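 active = inhibition above a per-plate cutoff, mean inhibition of test wells between control levels plus 3 SD, cut at about 38% in these data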;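 note: cells cotransfected with COUP-TFII expression vector driving the NGFI-A reporter; 0% = median of COUP-TF2 test wells and 100% = reporter-only cells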
NCOA3 inh: inhibits human SRC3 coactivator | Q9Y6Q9 | HEK293 GAL4-SRC3 luciferase reporter, luminescence | inhibition, % at 3.6 µM | 360,000 tested, 0.17% active | AID 588352;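 active = inhibition above a per-campaign cutoff, the mean of all compounds plus 3 SD, cut at about 60% in these data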;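 note: 0% = DMSO-treated cells and 100% = gossypol-treated cells at 36 µM; higher means less SRC3-driven luciferase light from the GAL4 reporter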
SRC1 inh: inhibitors of human steroid receptor coactivator 1 (SRC1); Q15788; HEK293 GAL4-SRC1 luciferase reporter, luminescence; inhibition, % at 3.6 µM; 360,000 tested, 0.12% active; AID 588354;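 active = inhibition above the campaign mean plus 3 SD, with each screening campaign given its own cutoff, cut at about 60% in these data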;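 note: 0% = DMSO treated cells and 100% = gossypol at 36 µM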
Gli-Sufu antag: blocks Gli-Sufu signaling in a luciferase reporter. Sufu-KO-LIGHT fibroblasts, Gli luciferase reporter luminescence. inhibition, % at 5 µM. 340,000 tested, 0.74% active. AID 588413;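 active = inhibition above about 55%, limit read from the data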;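 note: 0% = DMSO-treated cells and 100% = wells with medium but no cells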
SRC2 inh: human SRC2 (NCOA2) inhibition; Q15596; HEK293 GAL4-SRC2 luciferase reporter, luminescence; inhibition, % at 9 µM; 370,000 tested, 0.17% active; AID 651957;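 active = inhibition above the mean inhibition of all tested compounds plus 3 SD, set per campaign, cut at about 52% in these data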;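 note: 0% = DMSO treated cells and 100% = cells given Gossypol at 36 µM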
Gli antag conf: Gli-SUFU antagonism confirmation, single concentration; inhibition, % at 5 µM; shares compounds with Gli-Sufu antag; 2,500 tested, 40% active; Sufu-KO-LIGHT cells, Gli luciferase reporter, luminescence; AID 602428;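 active = mean inhibition at 5 µM reaching about 45%, limit read from the data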;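 note: plate controls were DMSO-treated cells for no effect and wells lacking cells for full effect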
SufuKO cytotox: counter-screen for Gli-SUFU antagonists: cytotoxicity. cytotoxicity, % at 5 µM. 2,500 tested, 32% active. shares compounds with Gli-Sufu antag. Sufu-KO-LIGHT cells cytotoxicity, ATP luminescence;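 active = mean cytotoxicity at 5 µM above about 25%, limit read from the data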;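 note: cells exposed to compound overnight for roughly 16 to 18 hours; plate controls were DMSO wells with cells for no effect and medium without cells for full effect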
Wnt3a cs: inhibits Wnt3a reporter, counter-screen for Gli-SUFU antagonists | shares compounds with Gli-Sufu antag | Wnt-LIGHT cells, Wnt3a-driven luciferase reporter, luminescence | inhibition, % at 6.25 µM | 2,500 tested, 20% active;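 active = mean inhibition above about 25%, limit read from the data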
* = called active by the depositor; . = not tested or not shown.

SMILES	NR5A2 inv ag	NR2F2 inh	NCOA3 inh	SRC1 inh	Gli-Sufu antag	SRC2 inh	Gli antag conf	SufuKO cytotox	Wnt3a cs
CC(=Nc1ccc(C)cc1)c1sc2ccccc2c1O	-125	-67	-49	-91	61*	-42	-84	54*	28*
CCCCCCc1cc2cc(C(=O)Nc3cccc(OC)c3)c(=O)oc2cc1O	4	-19	-3	-9	61*	6	58*	13	79*
CC[n+]1c(/C=C/N(C)c2ccccc2)oc2ccc(Cl)cc21	12	-2	17	11	79*	7	83*	27*	39*
O=C(Cn1cc(C(=O)c2ccco2)c2ccccc21)Nc1ccccc1F	-5	-2	8	19	60*	6	73*	25	13
CSCCCNC(=O)Cn1nc(Cc2ccncc2)c2ccccc2c1=O	.	15	.	.	.	-5	.	.	.
O=C(NCC1CCN(C(=O)C(=O)c2cccs2)CC1)c1ccc2c(c1)OCO2	.	-14	.	.	.	-3	.	.	.
Cc1cccc(NC(=O)c2cnn(-c3ccc(F)cc3)c2C2CCNCC2)c1C	-1	-10	4	14	55	5	18	-1	11
O=C(NC1CCN(Cc2ccccc2)CC1)C1CCN(S(=O)(=O)c2cccc3nsnc23)CC1	7	2	5	-2	59*	3	19	29*	-5
COCc1cc(=O)[nH]c(Nc2nc3ccc(C)cc3o2)n1	14	-8	-60	-62	50	-126	63*	26*	-133
COCc1cc(N2CCN(C(=O)OC(C)(C)C)C[C@@H]2C)ccc1N1CC[C@H](O)C1	.	-4	.	.	.	-27	.	.	.
COC(=O)c1cccc2c([N+](=O)[O-])c(NC(C)=O)cc(C(=O)OC)c12	.	3	.	.	.	-20	.	.	.
O=C(Nc1cnn(Cc2ccc(Cl)cc2)c1)c1ccc([N+](=O)[O-])cc1	36	3	-3	1	9	20	.	.	.
CN1CCN(C2=Cc3ccccc3Sc3cc(F)c(Cl)cc32)CC1	-4	-12	-8	10	54	24	23	0	-34
CCCCc1c(-c2ccccc2OC)ncn1Cc1ccc(OC)c(Cl)c1	.	-14	.	.	.	13	.	.	.
COC(=O)C1CN(C2CC2)CCS(=O)(=O)N1Cc1cn(Cc2ccc(OC)cc2)nn1 (stereo not drawn)	.	-7	.	.	.	10	.	.	.
CCc1ccc(/C=C2/SC(=S)N(CCC(=O)NCCCN3CCOCC3)C2=O)cc1	-6	-1	-6	-51	8	-27	.	.	.
Nc1nc(N2CCN(C(c3ccccc3)c3ccccc3)CC2)n[nH]1	-4	-10	22	-5	66*	-10	31	22	-15
COc1cc(NC(=S)NCCN2CCOCC2)cc(OC)c1OC	3	12	3	-6	51	15	24	3	2
CN(c1ccccc1)S(=O)(=O)c1ccc(Cl)nc1	5	15	18	8	3	-55	.	.	.
Cn1c(Cc2cccs2)nnc1SCC(=O)Nc1ccc2c(c1)OCCO2	.	-18	.	.	.	16	.	.	.
CN(Cc1ccco1)S(=O)(=O)c1ccc2c(c1)CCN2C(=O)CC(C)(C)C	.	-7	.	.	.	-15	.	.	.
COc1ccc2c(c1)nc(SCC(=O)C(C)(C)C)n2C	-20	-7	10	2	64*	-19	24	6	-5
O=C(CN1CCN(Cc2ccccc2)CC1)Nc1nnc(C(F)(F)F)s1	12	5	7	1	63*	11	28	-3	-18
Cc1cccc(C)c1NC(=O)CN(C)C(=O)c1cccc(S(=O)(=O)N2CCN(c3ccccc3)CC2)c1	4	23	16	-9	13	-6	.	.	.
Cc1ccc(-c2csc(NC(=O)c3c(C)noc3C)n2)s1	-10	.	-24	-26	55	.	64*	34*	-14
SMILES	NR5A2 inv ag	NR2F2 inh	NCOA3 inh	SRC1 inh	Gli-Sufu antag	SRC2 inh	Gli antag conf	SufuKO cytotox	Wnt3a cs
Cc1cccc[n+]1CC(=O)/C=C1\N(C)c2ccccc2C1(C)C	40	33	45	39	63*	8	61*	24	31*
Cc1ccc(C)c(NC(=O)NC2CCCCCCC2)c1	-7	4	13	5	-8	-19	.	.	.
Nc1cc(S(=O)(=O)N2CCCCC2)ccc1N1CCOCC1	12	15	12	0	-2	9	.	.	.
O=C(CSc1nnc(-c2cccs2)o1)c1ccc(F)cc1	.	-34	.	.	.	-40	.	.	.
Cc1ccc(Nc2cc(C)nc(NCc3ccccc3)n2)cc1	18	29	14	20	52	8	29	23	-19
CCc1ccc(-n2cc(-c3ccc(F)cc3)[n+]3c2SCCC3)cc1	45	35	35	27	86*	1	90*	45*	33*
COc1ccc(-n2nc(C(=O)NCC(=O)NCCC3=CCCCC3)c3ccccc3c2=O)c(OC)c1	8	0	7	-28	56*	-1	20	8	-57
Cc1ccccc1NC(=O)CCS(=O)(=O)c1ccccc1	.	20	.	.	.	-24	.	.	.
CCCCS(=O)(=O)N1CCCc2nc(CC)c(CC)cc21	.	-9	.	.	.	1	.	.	.
Cc1cc(C)cc(OCC(=O)NCC2CCCO2)c1 (stereo not drawn)	11	16	39	7	71*	47	39	16	38*
COCC#Cc1cnc2c(c1)C(=O)N([C@@H](C)CO)C[C@H](C)[C@H](CN(C)C(=O)c1ccc3c(c1)OCO3)O2	.	3	.	.	.	6	.	.	.
C=C1[C@@H](CCO)N(S(=O)C(C)(C)C)C[C@@H]1C (stereo partly drawn)	.	-8	.	.	.	-1	.	.	.
CCOc1ccc(Cl)cc1CNc1nnnn1C	20	-13	10	10	51	1	16	15	-1
Oc1ccccc1C=NC(N=Cc1ccccc1O)c1ccccc1O (stereo not drawn)	.	5	.	.	.	-29	.	.	.
S=c1[nH]nc(CSCc2ccccc2Cl)n1C1CCCCC1	4	4	9	9	52	28	30	20	0
COC1OC(COCc2ccccc2)C2OC(C)(C)OC2C1O (stereo not drawn)	.	-4	.	.	.	-9	.	.	.
